# PubChem BioAssay AID1159580 (chemical genetic matrix, 2015)
# Out of some 5,500 compounds screened, about 2,000 (36%) were called active. Another 18% or so got no clear call; they are omitted. The list shows a part of the results. A number with no mark means an inactive call. Cut-off read from the data, not from the text of the source: active = normalized growth mostly below about 0.91 (no sharp cut-off); inconclusive = no clear call, values can overlap the other calls; inactive = mostly above about 0.92.
# Test: chemical genetic growth profiling, strain panel (AID 1159580);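 note: tested at 20 µM; growth read once vehicle control cultures reached saturation at 30 °C; 1 = growth at the plate median or of vehicle wells; lower values mean less growth of the strain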
# Conditions: growth OD
# [1] = S. cerevisiae deletion strains, locus YHR030C, strain SLT2, hits give low values
compound,measurement,setting,value
O=C(Oc1ccc(Cl)cc1Cl)c1c(Cl)cccc1Cl,normalized growth,"S. cerevisiae deletion strains, locus YAL013W, strain DEP1, hits give low values",0.946
same,normalized growth,"S. cerevisiae deletion strains, locus YBR229C, strain ROT2, hits give low values",0.981
same,normalized growth,"S. cerevisiae deletion strains, locus YDL101C, strain DUN1, hits give low values",0.979
same,normalized growth,"S. cerevisiae deletion strains, locus YDR150W, strain NUM1, hits give low values",0.882
same,normalized growth,"S. cerevisiae deletion strains, locus YEL061C, strain CIN8, hits give low values",0.997
same,normalized growth,"S. cerevisiae deletion strains, locus YGR078C, strain PAC10, hits give low values",0.965
same,normalized growth,[1],0.681 (active)
same,normalized growth,"S. cerevisiae deletion strains, locus YHR087W, strain rtc3, hits give low values",0.982
same,normalized growth,"S. cerevisiae deletion strains, locus YJL187C, strain SWE1, hits give low values",0.967
same,normalized growth,"S. cerevisiae deletion strains, locus YJR043C, strain POL32, hits give low values",0.955
same,normalized growth,"S. cerevisiae deletion strains, locus YJR075W, strain HOC1, hits give low values",0.945
same,normalized growth,"S. cerevisiae deletion strains, locus YKL190W, strain CNB1, hits give low values",0.969
same,normalized growth,"S. cerevisiae deletion strains, locus YLR039C, strain RIC1, hits give low values",1.2
same,normalized growth,"S. cerevisiae deletion strains, locus YLR058C, strain SHM2 (second series), hits give low values",0.989
same,normalized growth,"S. cerevisiae deletion strains, locus YLR085C, strain ARP6, hits give low values",0.812
same,normalized growth,"S. cerevisiae deletion strains, locus YLR262C, strain YPT6, hits give low values",1.2 [resistant] (active)
same,normalized growth,"S. cerevisiae deletion strains, locus YML094W, strain GIM5, hits give low values",0.968
same,normalized growth,"S. cerevisiae deletion strains, locus YMR219W, strain ESC1, hits give low values",0.985
same,normalized growth,"S. cerevisiae deletion strains, locus YMR263W, strain SAP30, hits give low values",0.961
same,normalized growth,"S. cerevisiae deletion strains, locus YNL153C, strain GIM3, hits give low values",0.985
same,normalized growth,"S. cerevisiae deletion strains, locus YNL298W, strain CLA4 (second series), hits give low values",0.957
same,normalized growth,"S. cerevisiae deletion strains, locus YNL322C, strain KRE1, hits give low values",0.986
same,normalized growth,"S. cerevisiae deletion strains, locus YNR030W, strain Alg12, hits give low values",0.939
same,normalized growth,"S. cerevisiae deletion strains, locus YPL055C, strain LGE1, hits give low values",0.876
same,normalized growth,"S. cerevisiae deletion strains, locus YPL241C, strain CIN2, hits give low values",0.954
same,normalized growth,"S. cerevisiae deletion strains, locus YPR135W, strain CTF4, hits give low values",0.907
same,normalized growth,"S. cerevisiae strains, strain wild type, hits give low values",0.984
CC(Oc1ccc(Cl)cc1Cl)C(=O)O (stereo not given),normalized growth,[1],0.968
same,normalized growth,"S. cerevisiae deletion strains, locus YHR079C, strain IRE1, hits give low values",0.964
same,normalized growth,"S. cerevisiae deletion strains, locus YJL095W, strain BCK1, hits give low values",0.961
same,normalized growth,"S. cerevisiae deletion strains, locus YJR066W, strain TOR1, hits give low values",0.898
same,normalized growth,"S. cerevisiae deletion strains, locus YLR113W, strain HOG1, hits give low values",0.968
same,normalized growth,"S. cerevisiae deletion strains, locus YNL183C, strain NPR1, hits give low values",0.896
same,normalized growth,"S. cerevisiae deletion strains, locus YOR231W, strain MKK1, hits give low values",0.965
same,normalized growth,"S. cerevisiae deletion strains, locus YPL256C, strain CLN2, hits give low values",0.955
